Records with an inconclusive call do not appear. Calls of active or inactive are those of the source. Unless noted, calls come from the whole dose curve. Positions of bridges follow the written chain, without caps; N, C: chain ends. Non-standard residues stand in square brackets, D forms with d. Residues, ends and D or L forms follow the SMILES beside them. hArg = N=C(N)NCCCC[C@H](N)C(=O)O; Mpa = O=C(O)CCS
What was measured:
[1] = qHTS assay to identify small molecule antagonists of the estrogen related receptor signaling pathway with the pleiotropic PPARgamma coactivator (PGC) from Tox21 10K library - cell viability counter screen (AID 1224840; active = well fitted cell-killing curve with a large enough effect in the repeat runs, not every such curve was filed as active; note: nearly all actives have a fitted effect of over 40% in size); conditions: PGC/ERR reporter cells viability, CellTiter-Fluor, 17.5 h; series mostly up to 92.4 µM
Method in brief: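 Fluorescence read-out of CellTiter-Fluor viability reagent, added after cells had been exposed to compound in DMSO for 17.5 h at 37 C; 30 min development at 37 C/5% CO2. Cells: PGC/ERR line, 2,000/well.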

[2] = qHTS assay to identify small molecule agonists of the hypoxia (HIF-1) signaling pathway - cell viability counter screen (AID 1224844); conditions: HRE-bla ME-180 viability, CellTiter-Glo luminescence, 17 h; series mostly up to 76.8 µM; note: nearly all actives have a fitted effect of over 50% in size
Method in brief: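 CellTiter-Glo luminescence read-out, 30 min RT, taken in the same wells as the beta-lactamase HRE reporter assay; HRE-bla ME-180 cells, 0.5% dialyzed FBS, 17 hr compound treatment at 37C, 5% CO2.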

[3] = qHTS assay to identify small molecule agonists of H2AX (AID 1224845; active = well fitted activation curve with a large enough effect in the signal ratio in the repeat runs, not every such curve was filed as active; the % refers to the signal ratio); conditions: CHO-K1 phospho-H2AX Ser139 HTRF, 3 h; series mostly up to 154 µM
Method in brief: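 Phospho-H2AX Ser139 measured by HTRF (ex 320 nm; em 665 and 620 nm) after 24 hr antibody incubation. Compounds, 15 concentrations, 0.76% DMSO, were applied to CHO-K1 cells for 3hr at 37C before lysis.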

[4] = qHTS assay to identify small molecule agonists of the hypoxia (HIF-1) signaling pathway (AID 1224846; active = well fitted activation curve with a large enough effect in the signal ratio in the repeat runs, not every such curve was filed as active; the % refers to the signal ratio); conditions: HRE-bla ME-180 cells, beta-lactamase ratio, 17 h; series mostly up to 76.8 µM
Method in brief: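 Beta-lactamase FRET read-out (CCF4-AM substrate) from ME-180 cells carrying an HRE-driven bla reporter, after 17 hrs compound exposure at 37C/5% CO2. Cells were seeded at 2,000 per well in 0.5% dialyzed FBS medium and preincubated 5 hrs.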

[5] = qHTS assay to identify small molecule agonists of H2AX - cell viability counter screen (AID 1224847); conditions: CHO-K1 viability, CellTiter-Glo luminescence, 3 h; series mostly up to 154 µM; note: top concentration of the series differs between compounds; nearly all actives have a fitted effect of over 30% in size
Method in brief: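 Viability of CHO-K1 (wild type) cells after 3 hr compound exposure was measured by CellTiter-Glo luminescence.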

[6] = biological target: Thyrotropin receptor (Homo sapiens) (UniProt P16473); assay: qHTS assay to identify small molecule agonists of the thyroid stimulating hormone receptor (TSHR) signaling pathway (AID 1224843); conditions: TSHR-HEK293 cells, cAMP HTRF, agonist mode, 30 min; series mostly up to 92.4 µM; note: nearly all actives have a fitted effect of over 45% in size
Thyrotropin receptor (Homo sapiens), sequence (P16473 whole entry, looked up): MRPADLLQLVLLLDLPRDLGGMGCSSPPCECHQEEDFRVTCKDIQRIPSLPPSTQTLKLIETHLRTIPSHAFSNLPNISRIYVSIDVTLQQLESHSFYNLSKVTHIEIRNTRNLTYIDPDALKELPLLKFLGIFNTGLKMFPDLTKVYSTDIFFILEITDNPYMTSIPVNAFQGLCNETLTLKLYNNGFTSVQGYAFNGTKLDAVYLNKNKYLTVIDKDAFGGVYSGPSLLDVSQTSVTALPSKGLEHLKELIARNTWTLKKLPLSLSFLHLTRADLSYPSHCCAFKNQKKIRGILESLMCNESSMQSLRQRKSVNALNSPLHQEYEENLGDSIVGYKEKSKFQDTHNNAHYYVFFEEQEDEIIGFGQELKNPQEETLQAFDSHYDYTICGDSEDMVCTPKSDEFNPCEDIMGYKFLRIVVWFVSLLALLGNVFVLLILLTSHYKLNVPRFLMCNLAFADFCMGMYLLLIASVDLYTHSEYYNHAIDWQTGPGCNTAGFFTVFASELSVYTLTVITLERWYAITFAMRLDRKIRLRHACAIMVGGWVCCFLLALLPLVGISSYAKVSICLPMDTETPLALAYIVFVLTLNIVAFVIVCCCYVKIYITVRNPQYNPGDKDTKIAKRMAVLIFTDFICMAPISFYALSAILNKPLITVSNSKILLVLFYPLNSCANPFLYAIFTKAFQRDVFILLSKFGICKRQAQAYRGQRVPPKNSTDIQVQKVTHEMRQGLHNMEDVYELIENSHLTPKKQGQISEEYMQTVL
Method in brief: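 Agonist activity read as cAMP rise via d2/cryptate HTRF competition, 1 h room-temperature detection, in HEK293 cells expressing TSHR. Fifteen-point titrations, each run in triplicate, with a 30 min room-temperature incubation beforehand.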
% is set by controls: 0 for no effect and ±100 for the full control effect.

O=C1NC(c2ccccc2)(c2ccccc2)C(=O)N1COP(=O)(O)O
inactive: outcome [1] | outcome [2] | outcome [3] | outcome [4] | outcome [5]

CCCCOCCOC(=O)COc1ccc(Cl)cc1Cl
inactive: outcome [1] | outcome [6] | outcome [3] | outcome [4] | outcome [5]

O=C[O][Al]([O]C=O)[O]C=O
inactive: outcome [1] | outcome [6] | outcome [4] | outcome [5]

O=C(CN1CCNCC1)NC1CCCCC1
inactive: outcome [1] | outcome [6] | outcome [3] | outcome [4] | outcome [5]

CC(C)CCOC(=O)c1ccccc1
inactive: outcome [1] | outcome [2] | outcome [3] | outcome [4] | outcome [5]

CCCC(=O)OC/C=C(\C)CCC=C(C)C
inactive: outcome [1] | outcome [2] | outcome [3] | outcome [4] | outcome [5]

CCCCCCCCCCCCCCCCCC#N
inactive: outcome [1] | outcome [6] | outcome [3] | outcome [4] | outcome [5]

C[C@H]1[C@@H](c2ccccc2)NC(=O)N1C
inactive: outcome [1] | outcome [6] | outcome [3] | outcome [4] | outcome [5]

O=C(O)CNC(=O)CNC(=O)CNC(=O)CSC(=O)c1ccccc1
inactive: outcome [1] | outcome [6] | outcome [3] | outcome [4] | outcome [5]

C[C@]12CCC(=O)C=C1CC[C@H]1[C@@H]3CC[C@](O)(C(=O)CO)[C@@]3(C)C[C@H](O)[C@@]12F
inactive: outcome [1] | outcome [6] | outcome [3] | outcome [4] | outcome [5]

CC1(C)Cc2cccc(N)c2O1
inactive: outcome [1] | outcome [2] | outcome [3] | outcome [4] | outcome [5]

CC(C)Cn1cnc2c1c(=O)n(C)c(=O)n2C
inactive: outcome [1] | outcome [2] | outcome [3] | outcome [4] | outcome [5]

CSc1cnccn1
inactive: outcome [1] | outcome [6] | outcome [3] | outcome [4] | outcome [5]

N[C@@H](Cc1ccc(O)cc1)C(=O)O
inactive: viability change, negative = cytotoxic [1] 3.49% [at 8.39 µM] | activity change, negative = cytotoxicity [2] 2.31% [at 6.97 µM] | activation (H2AX phosphorylation) [3] 0.078% [at 14 µM] | activation [4] -0.522% [at 7.01 µM] | activity change, negative = cytotoxicity [5] 5.12% [at 14 µM]

C=C(C)[C@@H]1CC=C(C)CC1
inactive: outcome [1] | outcome [2] | outcome [3] | outcome [4] | outcome [5]

CCC(C)OC(C)CC (stereo unspecified)
inactive: outcome [1] | outcome [2] | outcome [3] | outcome [4]

Cc1c(Cl)cccc1Cl
inactive: outcome [1] | outcome [2] | outcome [3] | outcome [4] | outcome [5]

C/C=C(\C)C(C)=O
inactive: outcome [1] | outcome [6] | outcome [3] | outcome [4] | outcome [5]

CC1(C)CC(OC(=O)CCCCCCCCC(=O)OC2CC(C)(C)NC(C)(C)C2)CC(C)(C)N1
inactive: viability change, negative = cytotoxic [1] -0.192% [at 19 µM] | activation [6] -8.72% [at 19 µM] | activation (H2AX phosphorylation) [3] 0.0652% [at 31.6 µM] | activation [4] -0.0727% [at 15.8 µM] | activity change, negative = cytotoxicity [5] -4.19% [at 31.6 µM]

CC(C)=CCC/C(C)=C/COC=O
inactive: outcome [1] | outcome [6] | outcome [3] | outcome [4] | outcome [5]

N#Cc1cscn1
inactive: outcome [1] | outcome [2] | outcome [3] | outcome [4] | outcome [5]

CCCCCCCCCCCCCCCCCCOCCO
inactive: viability change, negative = cytotoxic [1] -0.639% [at 19 µM] | activation [6] -2.81% [at 19 µM] | activation (H2AX phosphorylation) [3] -3.63% [at 31.6 µM] | activation [4] 0.444% [at 15.8 µM] | activity change, negative = cytotoxicity [5] -6.52% [at 31.6 µM]

[O]=[Mo](=[O])=[O]
inactive: viability change, negative = cytotoxic [1] -2.25% [at 19 µM] | activation [6] -6.48% [at 19 µM] | activation (H2AX phosphorylation) [3] -3.3% [at 31.6 µM] | activation [4] -0.622% [at 15.8 µM] | activity change, negative = cytotoxicity [5] -2.98% [at 31.6 µM]

COC(=O)CCCCC(CCSS/C(CCO)=C(\C)N(C=O)Cc1cnc(C)nc1N)SC(C)=O (stereo unspecified)
inactive: outcome [1] | outcome [6] | outcome [3] | outcome [4] | outcome [5]

CC(=O)O[C@@H]1CC2CCC1(C)C2(C)C (stereo partly specified)
inactive: outcome [1] | outcome [6] | outcome [3] | outcome [4] | outcome [5]

CCCCOC(=O)[C@H](C)O
inactive: outcome [1] | outcome [6] | outcome [3] | outcome [4] | outcome [5]

NC(=O)[C@@H]1CSSCCC(=O)N[C@@H](CCCCN=C(N)N)C(=O)NCC(=O)N[C@@H](CC(=O)O)C(=O)N[C@@H](Cc2c[nH]c3ccccc23)C(=O)N2CCC[C@H]2C(=O)N1 ([Mpa][hArg]GDWPC-NH2; disulfide 1-7)
inactive: outcome [1] | outcome [6] | outcome [4] | outcome [5]

CCCCSCCCC
inactive: outcome [1] | outcome [6] | outcome [3] | outcome [4] | outcome [5]

CCCc1ccc(O)cc1
inactive: outcome [1] | outcome [6] | outcome [3] | outcome [4] | outcome [5]

CC(=O)C1C(=O)C=C(C)OC1=O (stereo unspecified)
inactive: outcome [1] | outcome [6] | outcome [3] | outcome [4] | outcome [5]

CC(C)Nc1ccccc1
inactive: outcome [1] | outcome [6] | outcome [3] | outcome [4] | outcome [5]

CC(=O)O[C@H]1C[C@@H]2CC[C@@]1(C)C2(C)C
inactive: outcome [1] | outcome [6] | outcome [3] | outcome [4] | outcome [5]

CC1=C(C(=O)O)N2C(=O)[C@@H](NC(=O)[C@H](N)C3=CCC=CC3)[C@H]2SC1
inactive: outcome [1] | outcome [6] | outcome [3] | outcome [5]

CC(C)OC(=O)CCC(=O)OC(C)C
inactive: outcome [1] | outcome [6] | outcome [3] | outcome [4] | outcome [5]

Source: PubChem BioAssay (Tox21)
